From PubChem
This is a sample that favours compounds with a hit; in the whole collection about 9% have one here.
12-LOX inh: inhibitors of human 12S-lipoxygenase ALOX12. purified 12hLO, xylenol orange hydroperoxide absorbance. AID 1671190. 1.1% of 580,000 active. Potency, µM (titrated, usually from 108 µM), usual class: inhibitors
Target sequence (P18054 whole entry, looked up): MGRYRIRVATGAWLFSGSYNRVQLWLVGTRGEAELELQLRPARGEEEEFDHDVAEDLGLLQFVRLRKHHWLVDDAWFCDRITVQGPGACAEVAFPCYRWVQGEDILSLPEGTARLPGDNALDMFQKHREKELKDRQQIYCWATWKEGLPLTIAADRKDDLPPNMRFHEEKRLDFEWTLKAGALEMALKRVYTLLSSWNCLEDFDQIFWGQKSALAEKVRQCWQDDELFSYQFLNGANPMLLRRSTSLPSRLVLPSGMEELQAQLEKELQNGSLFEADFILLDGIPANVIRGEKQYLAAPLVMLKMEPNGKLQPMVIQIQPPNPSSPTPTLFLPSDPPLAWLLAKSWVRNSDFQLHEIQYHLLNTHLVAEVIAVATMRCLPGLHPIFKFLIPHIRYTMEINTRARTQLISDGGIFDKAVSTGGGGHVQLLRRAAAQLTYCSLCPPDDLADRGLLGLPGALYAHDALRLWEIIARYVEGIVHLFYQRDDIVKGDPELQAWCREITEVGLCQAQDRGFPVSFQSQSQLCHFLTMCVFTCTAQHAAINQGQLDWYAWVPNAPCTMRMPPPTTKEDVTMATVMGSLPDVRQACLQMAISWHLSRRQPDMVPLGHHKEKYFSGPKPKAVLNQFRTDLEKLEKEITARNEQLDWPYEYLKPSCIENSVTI
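Hydroperoxide product was detected by ferrous iron/xylenol orange as the 573 to 405 nm absorbance ratio. Arachidonic acid at 40 uM (final) was turned over for 30 min at room temperature by 150 nM human 12hLO, pH 7.0 Hepes buffer, after 15 min compound preincubation.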
PLK1 PBD block: blocks phosphopeptide binding to human PLK1 polo-box domain; P53350; 2.8% of 360,000 active; Potency, µM, most hits filed as inhibitors; Plk1 PBD binding of FITC phosphopeptide, fluorescence polarization; AID 720504; also: series mostly up to about 57 µM; nearly all actives have a fitted effect of over 65% in size
G9a inh: blocks human histone lysine methyltransferase G9a; G9a H3K9 monomethylation, AlphaScreen, 2 h; 8.8% of 350,000 active; Potency, µM (highest dose often 102 µM), most hits filed as inhibitors; AID 504332; also: nearly all actives have a fitted effect of over 75% in size
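Quantitative HTS format: methyltransferase activity on a biotin-tagged H3K9 peptide is measured by AlphaScreen, using a rabbit anti-monomethyl-H3K9 antibody with streptavidin donor and anti-IgG acceptor beads. Final levels are 20 nM enzyme, 500 nM peptide, 20 uM SAM; 2 h RT.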
BAZ2B block: blocks human BAZ2B; AID 504333; Potency, µM (top dose mostly 114 µM), most hits filed as inhibitors; AlphaScreen BAZ2B-H3K14Ac peptide displacement; Q9UIF8; 4.4% of 360,000 active; also: nearly all actives have a fitted effect of over 60% in size
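AlphaScreen displacement: compounds (up to 110uM) incubated 30 min at room temperature with a preformed 50 nM BAZ2B/50 nM biotinylated H3K14Ac peptide complex in PBS pH 7.4 with Tween-20. Donor and acceptor beads at 10 ug/mL final added, 20 min light-protected before reading.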
JMJD2A Tudor: JMJD2A Tudor domain (human) inhibition. Potency, µM (highest dose often 114 µM), hits mostly inhibitors. O75164. 4.4% of 390,000 active. AlphaScreen JMJD2A-Tudor / H3K4me3 peptide binding; also: nearly all actives have a fitted effect of over 50% in size
HP1b chromo inh: blocks HP1-beta chromodomain binding to methylated histone tails. AlphaScreen HP1-beta / biotin-H3K9me3 peptide binding. Potency, µM (highest dose often 114 µM), most hits filed as inhibitors. 0.56% of 390,000 active. AID 540317; also: nearly all actives have a fitted effect of over 70% in size
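AlphaScreen: HP1-beta (50 nM) preformed 30 min with biotin-H3(1-18)K9me3 peptide (50 nM) in PBS pH 7.4, 0.01% Tween-20. Compound added for 30 min at RT, then streptavidin donor/nickel chelate acceptor beads (10 ug/mL) for 30 min.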
Numbers stand for hits; n = inactive; u = inconclusive; x = not tested or not shown; ! = not confirmed by another sample; [ ] = another dose, or the depositor's remark. Calls follow the shape of the dose curve; as a rule, active = well fitted curve in the direction sought with a large enough effect; inconclusive = small, poorly fitted or top-dose-only effect, or another doubt; inactive = no such curve, though single readings can be large; an effect the other way counts as inactive or inconclusive.

SMILES	12-LOX inh	PLK1 PBD block	G9a inh	BAZ2B block	JMJD2A Tudor	HP1b chromo inh
COc1ccc(C)cc1NC(=O)C(=O)c1c[nH]c2ccccc12	n	x	x	x	x	x
O=C(O)c1cc(NCc2cc(O)ccc2O)ccc1O	u	x	3.5µM	x	25µM	u
C[C@@H](NC(=O)[C@@H]1Cc2ccccc2CN1)C(=O)Nc1ccc2c(c1)OCCO2	n	3.36µM	n	u	u	n
Cc1ccsc1/C=N/Nc1nc2ccccc2s1	u	n	n	u	n	n
O=C(c1ccc(F)cc1)N1CCC2(CCCCO2)CC1	n	x	x	x	x	x
c1ccc2c(c1)NCCS2	u	u	n[0.501 µM]	50µM	50µM	n
C/C(=N\NC(=O)C(C)Oc1ccc([N+](=O)[O-])cc1)c1ccccn1 (stereo not drawn)	n	n	n	25µM	56µM	n
COc1ccc(C(=O)/C(=C/c2ccco2)c2nc3ccccc3o2)cc1	14µM	x	x	x	x	x
CCc1nnc(NS(=O)(=O)c2ccc(NC(=S)NC(=O)c3ccc(OC)c(OC)c3)cc2)s1	8.91µM	u	u	n	n	n
Cc1sc2nc(SCC(N)=O)n(-c3ccccc3)c(=O)c2c1C	n	n	n	n	n	n
Cc1ccc(-c2cn3cccnc3n2)cc1NC(=O)C(C)(C)Oc1ccc(Cl)cc1	n	x	n	n	n	n
COc1ccc2nc(S(=O)Cc3ncc(C)c(OC)c3C)[nH]c2c1 (stereo not drawn)	22µM!	24µM	1.4µM	32µM	28µM	14µM
COc1cc(C2/C(=C(\O)c3ccc4c(c3)CC(C)O4)C(=O)C(=O)N2CCN2CCOCC2)cc(OC)c1OC (stereo not drawn)	u	n	71µM	n	u	n
O=C(O)c1ccccc1N/N=C/C1=C(N2CCOCC2)C(=C\c2ccccc2)/CC1	u	u	x	50.1µM	u	u
Cc1ccc(CNC(=O)Nc2ccc(F)cc2)n1C	u	n	50µM	n	u	n
O=c1[nH]c2cccnc2n1Cc1ccco1	n	n	n[12.7 µM]	n	n	n
COc1cc(CNc2ccc(N3CCN(C(C)=O)CC3)cc2)ccc1OCc1ccc(F)cc1	u	n	3.98µM	22.4µM	u	u
Cc1ccc(/C=N/NC(=O)c2nnn(-c3nonc3N)c2CNc2ccccc2)cc1	n	19µM	n	n	22µM	n
S=c1[nH]nc(-c2ccccc2)o1	n	30µM	u	79µM	n[11.4 µM]	n
CCS(=O)(=O)N1CCN(C(=O)c2cc(OC)cc(OC)c2)CC1	n	n	n[12.7 µM]	n	n	n
COCCCNC(=S)NNC(=O)c1csc(C)n1	n	n	n	79µM	n	n
CNS(=O)(=O)c1cccc(C(=O)OCC(=O)c2ccc(S(=O)(=O)N3CCCCC3)cc2)c1	n	n	28µM	n	n	n
COC[C@H]1CCCN1C[C@@H]1C=C(C)[C@H](Cc2nnc(-c3cccnc3)o2)C[C@H]1C(C)C	n	x	x	x	x	x
O=C(/C=C/c1cccs1)NC1CCS(=O)(=O)C1 (stereo not drawn)	n	27µM	n	n	u	u
COc1cc(OC)cc(C(=O)NC2CCSC2=O)c1 (stereo not drawn)	n	n	n	x	n	n
SMILES	12-LOX inh	PLK1 PBD block	G9a inh	BAZ2B block	JMJD2A Tudor	HP1b chromo inh
CCOC(=O)c1c(-c2ccccc2)csc1NC(=O)CSc1nc(N)cc(N)n1	u	n	u	n	n	n
COc1ccc(C(=O)OC2=C(C(=O)c3ccccc3)N(C)S(=O)(=O)c3ccccc32)cc1OC	n	x	20µM	u	n	n
CN(c1ncccc1C(=O)N1CCOCC(O)C1)C1CCCCC1 (stereo not drawn)	n	x	x	x	x	x
O=C(O)CCn1c(-c2ccccn2)nc2ccccc21	n	n	x	n	22µM	n
O=c1c2ccccc2[nH]c(=S)n1Cc1cccnc1	n	27µM	n	n	28µM	n
COc1cc(CNC(=O)CCc2ccncc2)ccc1OC1CCCC1	n	x	x	x	x	x
COc1cc(OC)c2ccc(=O)oc2c1C(CC(=O)N1CCCC1)c1ccc(N(C)C)cc1 (stereo not drawn)	n	n	u	n	u	n
COc1cccc(NC(=O)C(Sc2nnc(Nc3ccccc3C)s2)c2ccccc2)c1 (stereo not drawn)	n	n	u	n	n	n
CCNC(=O)Cn1cnc2c(c(C)c(C)n2-c2ccc(Cl)cc2)c1=O	n	x	x	x	x	x
Cc1ccc2cc(C3CC(c4ccco4)=NN3C(=O)CCC(=O)O)c(Cl)nc2c1 (stereo not drawn)	n	u	u	n	22µM	u
CC1CCC(=NNc2ccc(C(F)(F)F)cc2[N+](=O)[O-])CC1 (stereo not drawn)	n	n	3.5µM	10µM	40µM	u
Cc1ccc(NC(=O)c2cc(-c3ccco3)on2)cc1C	u	n	50.1µM	u	n	n
CCCCCCCCCCCCS(=O)CCCC (stereo not drawn)	n	x	x	x	x	x
CCC(=O)N(Cc1cc(=O)[nH]c2ccccc12)C1CCCCC1	n	24µM	n	n	u	n
CC(C)C[C@H]1CN=C(N(C)C)N1CC1CCCCCC1	n	n	n[2.33 µM]	n	n	n
COC(=O)CN1CCC(=O)c2ccccc2S1(=O)=O	x	x	x	x	n	n
c1ccc2c(c1)nc1n2CN(Cc2ccc3c(c2)OCO3)CN1	n	n	n	n	n	n
COc1ccc(S(=O)(=O)N2CCN(CC(=O)Nc3c(C)n[nH]c3C)CC2)cc1OC	0.56µM	n	x	x	0.89µM	u
CCOc1ccc(Oc2ccc(S(=O)(=O)N3CCOCC3)cc2NC(=O)C2=COCCO2)cc1	n	n	n[2.33 µM]	n	n	n
O=C1NC(=Nc2ccccc2Br)SC1(CO)CO	n	n	n[0.501 µM]	n	n	n
CCC1CCC(C(=O)NNC(=O)c2cc(-c3ccco3)[nH]n2)CC1 (stereo not drawn)	u	n	14µM	u	n	n
Cc1ccc(NC(=O)CN2CCOCC2)cc1Cl	n	n	n	n	n	n
Cc1cccc(Sc2nc(-c3ccccc3)ccc2C#N)c1	n	n	n	n	n	n
CCN(CC)S(=O)(=O)c1cc(NC(=O)C(CC(C)C)NC(N)=O)ccc1C (stereo not drawn)	n	n	n	n	n	n
CN(C)S(=O)(=O)c1ccc(NC(=O)CSc2nc3ccccc3n2-c2ccccc2)cc1	n	n	n	n	n	n
CS(=O)(=O)Nc1cccc(C2=NN(S(=O)(=O)c3ccc(F)cc3)C(c3cccs3)C2)c1 (stereo not drawn)	u	u	n	n	79.4µM	n
CCNC(=O)NC(=O)C(C)Sc1nnc(COc2ccccc2Cl)o1 (stereo not drawn)	n	n	18µM	u	u	n
